For 35 molecules, viability index results are on record in the supplement of paper PMC4723716.

Each structure is given as a SMILES string. ± gives the uncertainty stated by the source. The full ranking holds about 9,900 compounds; the median of “viability index relative to DMSO control” is about 1, and the lowest 2% start at about 0.85. The sample holds the lowest values, similar compounds and a random draw of the others, so the mix is not that of the screen.

The test has as its system Plasmodium falciparum NF54 stage V gametocytes. Nature of the test: viability index relative to DMSO control (fraction); higher = less gametocyte killing. To be noted: 2.5 µM, incubation time: 72 h. The protocol:
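Broad DOS informer set and blood-stage-active DOS compounds screened in duplicate at 2.5 µM against P. falciparum NF54 stage V gametocytes with the serum-free one-step SaLSSA (1536-well): 72 h at 37 °C under low oxygen, then saponin lysis and MitoTracker Red CMXRos staining, with high-content imaging. Viability index = viable-object count divided by the plate mean of DMSO wells (0 = killed, about 1 = inactive).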

Where [1] appears, read: library set: Broad Institute DOS.
Setting [2] is: library set: Broad Institute Blood Stage.

`Cc1noc(C)c1S(=O)(=O)Nc1ccc2c(c1)CC(=O)N([C@@H](C)CO)C[C@H](C)[C@H](CN(C)Cc1ccc(Oc3ccccc3)cc1)O2` displayed a viability index under setting [1] of 0.923 ± 0.045.

For `C[C@@H]1CN([C@@H](C)CO)C(=O)c2c(c3ccccc3n2C)-c2ccccc2CO[C@H]1CN(C)Cc1cccc(C(F)(F)F)c1`, the viability index under setting [1] was determined as 0.932 ± 0.15.

In turn, `O=S(=O)(c1ccc(F)cc1)N1C[C@@H]2N[C@H](C1)[C@H]2c1ccc(/C=C/c2ccccc2)cc1` had a viability index under setting [1] of 1.04 ± 0.055.

As to `COc1ccc(-c2ccc([C@@H]3[C@@H]4CN(S(=O)(=O)c5ccccc5C)C[C@H]3N4)cc2)cc1`, the viability index under setting [1] is 0.713 ± 0.11.

Turning to `C[C@@H]1CN([C@H](C)CO)S(=O)(=O)c2ccc(C#Cc3cccc(F)c3)cc2O[C@@H]1CN(C)S(=O)(=O)c1cn(C)cn1`, under setting [1], the viability index came out at 1.01 ± 0.055.

Under setting [1], `C[C@@H]1CN([C@H](C)CO)S(=O)(=O)c2ccc(C#Cc3cccc(F)c3)cc2O[C@H]1CN(C)S(=O)(=O)c1cn(C)cn1` registered a viability index of 0.803 ± 0.052.

`O=C(Nc1ccc(F)cc1)N1CC(=O)N2[C@@H](CO)[C@H](c3ccc(C#Cc4cccnc4)cc3)[C@@H]2C1` returned a viability index under setting [1] of 1.11 ± 0.058.

As to `Cc1ccc(S(=O)(=O)N2CC[C@H]3[C@H](CO)Nc4ccc(-c5cccc(C(=O)N(C)C)c5)cc4[C@H]32)cc1`, the viability index under setting [1] stood at 0.7 ± 0.018.

`CCS(=O)(=O)Nc1ccc2c(c1)C(=O)N(C)C[C@H](OC)[C@H](C)CN(CC1CCCCC1)[C@H](C)CO2` registered a viability index under setting [1] of 0.995 ± 0.1.

Molecule `COc1ccc(S(=O)(=O)N(C)C[C@H]2Oc3c(NC(=O)Nc4cccc5ccccc45)cccc3C(=O)N([C@@H](C)CO)C[C@H]2C)cc1` returned a viability index under setting [2] of 0.767 ± 0.035.

In turn, `O=S(=O)(c1cccc(F)c1)N1[C@@H]2CNC[C@H]1[C@H]2c1ccc(-c2ccccc2F)cc1` came in with a viability index under setting [1] of 1.06 ± 0.051.

`CC(C)(C)[S@](=O)N1Cc2cc(C(=O)NCCc3ccncc3)nc(-c3cccc(-c4cccc(C#N)c4)c3)c2[C@@H]1CCO` showed a viability index under setting [1] of 1.08 ± 0.081.

In turn, `CO[C@H]1CN(C)C(=O)c2cc(NC(=O)c3ccc(F)cc3)ccc2OC[C@@H](C)N(C(=O)CC2CC2)C[C@H]1C` yielded a viability index under setting [1] of 1.099 ± 0.004.

Under setting [1], `COc1cccc(S(=O)(=O)N[C@H]2CC[C@@H](CC(=O)NC3Cc4ccccc4C3)O[C@@H]2CO)c1` registered a viability index of 0.999 ± 0.044.

`O=C(NC[C@H]1[C@H](c2ccccc2)[C@@H](CO)N1Cc1ccccn1)C1CCCC1` had a viability index under setting [1] of 0.9562 ± 0.0077.

`CO[C@H]1CN(C)C(=O)c2cc(NS(=O)(=O)CC(F)(F)F)ccc2OC[C@@H](C)NC[C@H]1C` came in with a viability index under setting [1] of 1.07 ± 0.0046.

Under setting [1], `CC(C)CC#Cc1ccc([C@@H]2[C@H]3CN(C(=O)Nc4ccccc4)CCCCN3[C@H]2CO)cc1` displayed a viability index of 0.542 ± 0.086.

In the case of `Cc1noc(C)c1S(=O)(=O)Nc1ccc2c(c1)C(=O)N([C@@H](C)CO)C[C@@H](C)[C@@H](CN(C)C(=O)Nc1cccc3ccccc13)OCCCC[C@@H](C)O2`, the viability index under setting [1] turned out to be 0.893 ± 0.066.

`O=C(C[C@@H]1CC[C@H]2[C@@H](COC[C@@H](O)CN2C(=O)c2ccccc2F)O1)NCc1ccc(Cl)c(Cl)c1`: the viability index under setting [1] amounted to 1.09 ± 0.036.

`C/C=C/c1ccc([C@H]2[C@@H](CNC(=O)CC3CC3)N(C(=O)CC)[C@H]2CO)cc1` gave a viability index under setting [1] of 1.05 ± 0.054.

As for `COCC(=O)Nc1ccc2c(c1)C(=O)N(C)C[C@@H](OC)[C@H](C)CN(CCc1ccccc1)[C@H](C)CO2`, the viability index under setting [1] came to 1.05 ± 0.042.

`O=C(c1ccc2c(c1)OCO2)N1C[C@@H]2N[C@H](C1)[C@@H]2c1ccc(/C=C/c2ccccc2)cc1`: the viability index under setting [1] amounted to 0.731 ± 0.086.

`O=C(Nc1ccccc1F)N1CCCCN2[C@H](CO)[C@H](c3ccc(/C=C/c4ccccc4)cc3)[C@@H]2C1` came in with a viability index under setting [1] of 1.01 ± 0.021.

Under setting [1], `CC(C)NC(=O)Nc1ccc2c(c1)C(=O)N(C)[C@H]1CC[C@@H](CC(=O)NCc3ccc(F)cc3)O[C@H]1CO2` came in with a viability index of 0.814 ± 0.17.

As to `O=C(C[C@H]1CC[C@@H]2[C@H](COC[C@@H](O)CN2S(=O)(=O)c2ccc(F)cc2)O1)NCCN1CCCCC1`, under setting [1], the viability index is 1.113 ± 0.0099.

For the molecule `COc1ccc(NC(=O)N(C)C[C@@H]2Oc3c(NC(=O)CCCCCC(=O)Nc4ccccc4N)cccc3C(=O)N([C@@H](C)CO)C[C@H]2C)cc1`, the viability index under setting [1] amounted to 1.07 ± 0.091.

Under setting [1], `COc1ccc(S(=O)(=O)Nc2ccc3c(c2)C(=O)N([C@H](C)CO)C[C@H](C)[C@@H](CN(C)Cc2ccc(C(F)(F)F)cc2)OCCCC[C@H](C)O3)cc1` had a viability index of 1.07 ± 0.051.

`Cc1cccc(-c2ccc([C@@H]3[C@@H](CO)N4CCCCN(S(=O)(=O)c5ccccc5F)C[C@H]34)cc2)c1` displayed a viability index under setting [1] of 0.537 ± 0.053.

In turn, `CN1C(=O)c2cc(NC(=O)Nc3ccc(Cl)cc3)ccc2OC[C@@H]2O[C@H](CC(=O)NCCN3CCCCC3)CC[C@H]21` had a viability index under setting [1] of 0.955 ± 0.11.

In turn, `CO[C@H]1CN(C)C(=O)c2cc(NC(=O)NC(C)C)ccc2OC[C@@H](C)N(C(=O)CN(C)C)C[C@H]1C` gave a viability index under setting [1] of 1.03 ± 0.043.

In turn, `COc1ccc2c3c([C@H](CO)N(Cc4ccc5OCOc5c4)C[C@]33CN(C3)C(=O)c3ccc4OCOc4c3)n(C)c2c1` registered a viability index under setting [2] of 0.435 ± 0.088.

Turning to `COCC(=O)N1C[C@@]2(C1)CN(Cc1ccc3OCOc3c1)[C@H](CO)c1c2c2ccc(OC)cc2n1C`, the viability index under setting [1] worked out at 0.938 ± 0.068.

Molecule `C/C=C/c1ccc([C@@H]2[C@@H]3CN(S(=O)(=O)c4ccccc4F)C[C@H]2N3)cc1` displayed a viability index under setting [1] of 0.904 ± 0.016.

Take `CN(C)C(=O)C[C@@H]1C=C[C@H](NC(=O)c2ccc(F)cc2)[C@@H](CO)O1`: the viability index under setting [1] was determined as 1.11 ± 0.097.

The molecule `C[C@@H]1CN([C@H](C)CO)C(=O)c2cc(NS(=O)(=O)c3cn(C)cn3)ccc2O[C@@H](C)CCCCO[C@@H]1CN(C)Cc1ccc2c(c1)OCO2` displayed a viability index under setting [1] of 1.15 ± 0.07.
